# Test results reported in PubChem BioAssay AID1508600 (Functional Genomics Laboratory (NCATS/FGL), 2020).
# Out of some 53,000 sequences screened, about 3,700 (7%) were called active. This is one part of a sample in which actives are shown more often than they occur.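 Rule for the calls: active = gene knockdowns whose robust z-score for IL-1 alpha signal is at least 2 or at most -2, so actives lie on both sides; inactive = the rest.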
# Test: Components of the Cytosolic LPS Sensing Pathway: Gene Identification via Genome-wide siRNA Screen
# Details: RAW264.7 macrophages, IL-1a HTRF, actives lie on both sides, screened at 100 nM (by protocol), cells primed 5 h with Pam3CSK4 first
# Excerpt: Non-canonical inflammasome activation by cytosolic LPS is a critical component of the host response to Gram-negative bacterial infection, however we lack a comprehensive understanding of the cellular processes that control this pathway. Here we describe a genome-wide siRNA screen to identify genes regulating the mouse macrophage IL-1 alpha response to cytosolic LPS.
# RAW264.7 cells were maintained in complete DMEM media, comprising DMEM with 4.5 g/L glucose, 10% FBS (Gemini Bio-Products, West Sacramento, CA), 2 mM Glutamine (Lonza) and 20 mM HEPES (Lonza), hereafter complete DMEM.
# The RNAi screen was conducted in 384-well format using the Ambion Silencer Mouse Genome siRNA Library (#4391425), which consists of three unique, nonoverlapping, nonpooled siRNAs for each of 17,000 gene targets. siRNA reagents ([…]) were stamped into 384-well white flat-bottom microplates (Corning, 3570) using a Velocity11 VPrep liquid handling system (Agilent) integrated into a BioCel robotic platform (Agilent) in columns 1-22, leaving columns 23-24 empty for negative (Ambion, Negative control #1) and positive (mouse Casp4) controls, respectively. The median value of each plate's negative control column was used to normalize sample wells, and the positive control was used to assess transfection efficiency and assay performance.
# Lipofectamine RNAiMAX Transfection Reagent ([…]; Invitrogen) was added in […] serum-free, antibiotic-free media to plate wells using a Thermo Scientific Matrix WellMate and Microplate Stacker. Plates were incubated for 45 min at room temperature to allow for the sufficient formation of siRNA-lipid complexes. Cells were seeded at a density of 1x10^4 cells per well in 20 microL media containing 20% (vol/vol) FBS without antibiotics. The final concentration of siRNA in each well was 100 nM. Cells were cultured for 48h at 37 degrees C in 5% CO2 before addition of […] of TLR ligand Pam3CSK4 for 5 hours. The medium was then removed, replaced with […] growth media and cell were transfected with […] of LipidA and TransIT-TKO (Mirus) for 24 hour. At the end of the LipidA treatment, […] of supernatant was transferred to a 384 Greiner Bio-one non-binding low volume plate and […] of IL-1a HTRF reagent (Cisbio, 62MIL1APEH) was added and incubated at room temperature overnight. The plates were read on an EnVision plate reader (PerkinElmer). Cell viability was measured by adding 20ul Cell Titer Glo to the original plate and running a luminescence read on the EnVision. The quantified IL-1a signal for each siRNA gene-targeted well was divided by the median of the negative control wells and multiplied by 100 to achieve a negative control normalized value for each well/siRNA. This normalized value was then used to generate a robust z-score by first taking the log of each value and then by subtracting the median and dividing by the […].
row,Sequence,z-score
1,GGAACUCAUGUGAAGCUCCTT against Ssu72,-0.544 (inactive)
2,GCAUGGUUUAAUGGCUCGGTT against Atpsckmt,-1.93 (inactive)
3,GGAAAUGCUCCUCUAGGAUTT against Ppcs,0.039 (inactive)
4,GCGAAUCUCCACAAGAUGGTT against 2300002M23Rik,-0.0187 (inactive)
5,GCAAUGUGUAUCAGCCGACTT against Gprc5b,3.38 (active)
6,CCAUAAAUCAUGAACUGGUTT against Sesn3,-1.41 (inactive)
7,CCUUACCACUUGAAGAUGGTT against Ephx1,-1.2 (inactive)
8,GGAAUAACAGCCUUGUAUUTT against Slc25a15,-0.145 (inactive)
9,GCCUUAUGGUUUUGUAUUUTT against Nap1l1,-2.38 (active)
10,CCCACUUGCUGAAAAUUGUTT against Ankib1,-0.338 (inactive)
11,GGUCACCAGUACCUAUGGATT against Bricd5,-2.17 (active)
12,GCGGGAAUGAAGAAACACGTT against Eea1,0.801 (inactive)
13,CCCGUGGUCCUACAUUGUUTT against Cdon,2.39 (active)
14,GGACUUUGUCAACCAUGUCTT against Fbxl5,-0.0144 (inactive)
15,CGACUUCAUAAGGUAUGCATT against Tnfrsf22,-0.793 (inactive)
16,GGUGUCUGGUUCAUAAAGGTT against Lcn4,-0.344 (inactive)
17,GGAGACAACCUGUACUCAGTT against Zfp352,-3.18 (active)
18,CGAUGGAAGUUUAAACCUCTT against Htr1a,0.326 (inactive)
19,GGUUUAUGACAAACUGAAATT against Enpp4,-0.0826 (inactive)
20,CCAUGGUACUAAUGUAAAUTT against Eef1e1,0.797 (inactive)
21,GGAGUUGUUGUGCUUUUAATT against Tmem45a,3.02 (active)
22,GUGUGCUUGAUGGAGACCATT against Riiad1,2.25 (active)
23,CGCAUCAUAAUGAUUGUGATT against Matn2,-0.269 (inactive)

row,Sequence,z-score
1,GGAAAGACCACCAAAUCCCTT against Dpy30,1.48 (inactive)
2,GGUCAUUUUGGGAUAUCAGTT against Lman1,-1.19 (inactive)
3,CCUGGCAGACGUGGAACAATT against Ppp1r13l,-0.102 (inactive)
4,GUAAAAUGUUCACUAAAGCTT against Olfr1248,-1.14 (inactive)
5,GGAGGUAUACAGUAAGGAGTT against Fbxo32,0.542 (inactive)
6,CCACACUUCCCUUAUUUAATT against Arpc5,1.35 (inactive)
7,GCCAUUGCUAGUAAUUCUUTT against Vkorc1l1,0.444 (inactive)
8,CGGGCAGUACUAUGAUUUGTT against Ppp1cc,2.09 (active)
9,GCGACAAGAGGCUUUAGCATT against Selenos,0.692 (inactive)
10,GCUACCAGGAUAGCGAAACTT against P2rx2,0.826 (inactive)
11,GGGCUUUCUCAGAAAAGAATT against Olfr508,-1.29 (inactive)
12,GGAAGGUGGCUAUUUUAAUTT against Acsl3,-0.207 (inactive)
13,GGAAGACACACAGUACAUGTT against Rfx2,2.92 (active)
14,GCAGGUACUGCGCUAUUAUTT against Atp13a2,-0.766 (inactive)
15,GCUUUUGUUACAUAAUGCUTT against Tmem237,1.12 (inactive)
16,GCUAAGGUCUUACUCCUGGTT against Cdca4,1.13 (inactive)
17,GGAACCCAUCUCUCAAGCATT against Atp5g1,0.563 (inactive)
18,GGCAAAUGGAAAAUUCUGCTT against Rlim,0.982 (inactive)
19,CCAUGUCCUAACCUGAAACTT against Zic5,0.372 (inactive)
20,CCUGUCUGGACUUGUCUAATT against Ica1,-2.05 (active)
21,GGACCACCGUGAUCAACAUTT against Ifitm2,0.215 (inactive)
22,GGCUUCAUUCUUGUCCUCCTT against Reg3b,-0.105 (inactive)
23,GCCUUUCCACCGAUGAAAUTT against Dpyd,-0.473 (inactive)

row,Sequence,z-score
1,GGAUGAAGAAAACUGGCUUTT against Tsx,-0.764 (inactive)
2,GGGUGAUCGCACGAUUGAGTT against Casq2,0.364 (inactive)
3,GCUAUGGAUCAAAGAAUUATT against Senp1,0.204 (inactive)
4,GGCCAAGUUCAACAUUCCATT against Lilrb4a,0.539 (inactive)
5,CCUGCUCAAACUUUUGUGGTT against Ephx4,0.928 (inactive)
6,GGUGGUGAUUCACCUCCAATT against Tnfrsf12a,-2.23 (active)
7,GACGCAGAUGGUAUUUUUUTT against Orm2,1.24 (inactive)
8,GCAUCGAUCUUGAGUUAGATT against Hebp1,0.579 (inactive)
9,GGAGAAAAAGAGAAGUAUUTT against Skint9,-0.874 (inactive)
10,GCACAGAGUCUAGUGUUUATT against Ube2j2,0.325 (inactive)
11,CCAUCUAUUACGGAACGGGTT against Olfr324,1.36 (inactive)
12,GGCGGUUUCACCUAUACAATT against Rspo4,0.821 (inactive)
13,GGUGGAAUACUUGGAGCAGTT against Gstm4,2.98 (active)
14,GGUAUUGACAGGGAUCUGATT against Limk1,1.19 (inactive)
15,GCGUUUCACGUACCUUCCUTT against Nfatc1,1.22 (inactive)
16,GCUUGUGUCACCUACGGAATT against Mterf2,0.944 (inactive)
17,GCUCCACAAGAUGUAAAGGTT against Il21,0.11 (inactive)
18,GCGUGUUCGCUUCUUGCUATT against Trub2,-0.614 (inactive)
19,GCCAUCAUCUUUGUUUAGUTT against Gm4952,-0.684 (inactive)
20,GGGACUUCAGACAGUUAUCTT against Ess2,1.69 (inactive)
21,GGUGAUGAAAAAGGACAGCTT against Oit1,0.0982 (inactive)
22,GGAAGGCCGCAUACUGAUGTT against Scgn,-0.218 (inactive)
23,GGUAUCGUAUAUGGAGAUCTT against Kif13a,2.12 (active)
